Results filed as inconclusive are left out. Calls of active or inactive are those of the source. Calls follow the shape of the dose curve; as a rule, active = well fitted cell-killing curve with a large enough effect in the repeat runs; inconclusive = weak or mixed curves; inactive = no such curve, though single readings can be large or run the other way.
Assay: qHTS assay to identify small molecule agonists of the peroxisome proliferator-activated receptor delta (PPARd) signaling pathway - cell viability counter screen (AID 743211); also: nearly all actives have a fitted effect of over 55% in size
Settings: PPARd-bla HEK293H viability, CellTiter-Glo luminescence, 17 h; series mostly up to 62.6 µM
Source text: U.S. Tox21 Program National Center for Advancing Translational Sciences [NCATS] NIH Chemical Genomics Center [NCGC] U.S. Environmental Protection Agency [EPA] National Institutes of Environmental Health Sciences [NIEHS] National Toxicology Program [NTP] U.S. Food and Drug Administration [FDA] Tox21 Assay Overview: The peroxisome proliferator-activated receptors (PPARs) are lipid-activated transcription factors of the nuclear receptor superfamily with three distinct subtypes namely PPAR alpha, PPAR delta (PPARd) and PPAR gamma. All these subtypes heterodimerizes with Retinoid X receptor (RXR) and have different physiological functions. […] To identify the compounds that activate PPAR-delta signaling, GeneBLAzer PPAR delta UAS-bla HEK293H cell line (Invitrogen, Carlsbad, CA, USA) containing a beta-lactamase reporter gene under the control of an Upstream Activator Sequence (UAS) was used to screen the Tox21 compound library. The cytotoxicity of the Tox21 compound library against the PPARd-bla cell line was tested in parallel by measuring the cell viability using CellTiter-Glo assay (Promega, Madison, WI) in the same wells.
Tox21 Assay Protocol Summary: PPARd-bla cells were dispensed at 3000 cells/6uL/well in 1536-well black wall/clear bottom plates using a Multidrop Combi (Thermo Fisher Scientific, Waltham, MA) dispenser. After the assay plates were incubated at 37 C and 5% CO2 for 5 h, 23 nL of compounds dissolved in DMSO, positive controls or DMSO only was transferred to the assay plate by a Pintool station (Kalypsys, San Diego, CA). The assay plates were incubated at 37C for 17 h. After 1 uL of LiveBLAzerTM B/G FRET substrate was added using a Bioraptr Flying Reagent Dispenser (FRD) workstation (Beckman Coulter, Indianapolis, IN, USA), the plates were incubated at room temperature for 2 h, and fluorescence intensity was measured by an Envision plate reader (PerkinElmer, Shelton, CT). For cell viability readout that measures cytotoxicity, 3 ul/well of CellTiter-Glo reagent was added into the assay plates using a Bioraptr FRD. After 30 min incubation at room temperature, the luminescence intensity in the plates was measured using a ViewLux plate reader (PerkinElmer).
With O=C(OCC(COC(=O)c1cccnc1)(COC(=O)c1cccnc1)COC(=O)c1cccnc1)c1cccnc1 the outcome was “inactive”.
In the case of Nc1nnc(-c2cccc(Cl)c2Cl)c(N)n1, the outcome is reported as “inactive”.
For Cc1ccc2c(c1)OCC(=O)CO2, the outcome was “inactive”.
In the case of CC1(C)S[C@@H]2[C@H](N=CN3CCCCCC3)C(=O)N2[C@H]1C(=O)O, the outcome is reported as “inactive”.
With N[C@@H](CCC(=O)N[C@@H](CS)C(=O)NCC(=O)O)C(=O)O the outcome was “inactive”.
For CC(=O)Nc1ccc(S(=O)(=O)Nc2ccc([N+](=O)[O-])cc2)cc1, the outcome was “inactive”.
With CCCOC(OCCC)OCCC the outcome was “inactive”.
With CN(C)C(=O)CNC(=O)Cc1ccccc1 the outcome was “inactive”.
With CC(C)(C)c1cc(CCC(=O)NN)cc(C(C)(C)C)c1O the outcome was “inactive”.
For N[C@@H](COP(=O)(O)O)C(=O)O, the outcome was “inactive”.
In the case of CCN(CC)CC(=O)Nc1c(C)cccc1C, the outcome is reported as “inactive”.
In the case of CC1(CO)CN(c2ccccc2)NC1=O (stereo not given), the outcome is reported as “inactive”.
In the case of O=C(OCC1(COC(=O)c2cccnc2)CCCC(COC(=O)c2cccnc2)(COC(=O)c2cccnc2)C1O)c1cccnc1, the outcome is reported as “inactive”.
For Cc1ccccc1N=O, the outcome was “inactive”.
For CC(=O)CCCCn1c(=O)c2c(ncn2C)n(C)c1=O, the outcome was “inactive”.
In the case of O=C(O)C(=O)Cc1ccccc1, the outcome is reported as “inactive”.
With OCCC(F)(F)C(F)(F)C(F)(F)C(F)(F)C(F)(F)C(F)(F)C(F)(F)C(F)(F)F the outcome was “inactive”.
In the case of C=C(C)C(=O)OCCOP(=O)(O)OCCOC(=O)C(=C)C, the outcome is reported as “inactive”.
With O=C1c2cccc3c2[C@H](CCC3)CN1[C@@H]1CN2CCC1CC2 the outcome was “inactive”.
In the case of COc1nccnc1NS(=O)(=O)c1ccc(N)cc1, the outcome is reported as “inactive”.
In the case of C=C(C)C(=O)OCc1ccccc1, the outcome is reported as “inactive”.
For O=C(OCC(O)CO)c1ccccc1Nc1ccnc2c(C(F)(F)F)cccc12 (stereo not given), the outcome was “inactive”.
In the case of C[C@@H](Oc1ccc(CNC(=O)c2cccnc2Oc2ccc3c(c2)OCO3)c(F)c1)C(=O)O, the outcome is reported as “inactive”.
For O=C1O[C@@H]2[C@@H](O)[C@H](O)O[C@@H]2[C@H]1O, the outcome was “inactive”.
For COc1ccc(OC)c(Cl)c1, the outcome was “inactive”.
In the case of CCn1ccc(NS(=O)(=O)c2ccc(N)cc2)nc1=O, the outcome is reported as “inactive”.
For COCCc1ccc(OCC2CO2)cc1 (stereo not given), the outcome was “inactive”.
In the case of CC(=O)/C=C/C1C(C)=CCC(C)C1(C)C (stereo not given), the outcome is reported as “inactive”.
For O=C(/N=N/C(=O)OCc1ccccc1)OCc1ccccc1, the outcome was “inactive”.
With COc1cc2c(cc1OC)[C@@H]1CC(=O)[C@@H](CC(C)C)CN1CC2 the outcome was “inactive”.
With BrCc1cccc(Oc2ccccc2)c1 the outcome was “inactive”.
In the case of COc1ccc2c(c1)C(=O)N(CCc1ccc(S(=O)(=O)NC(=O)NC3CCCCC3)cc1)C(=O)C2(C)C, the outcome is reported as “inactive”.
For O=C(O)Cc1cn(-c2ccccc2)nc1-c1ccc(Cl)cc1, the outcome was “inactive”.
With C[Si](C)(C)C the outcome was “inactive”.
In the case of OCCN(CCO)c1cccc(Cl)c1, the outcome is reported as “inactive”.
For O=C1c2ccccc2C(=O)N1CCl, the outcome was “inactive”.
For C[C@@H]1O[C@@H](O[C@@H]2[C@@H](O)[C@H](OCCc3ccc(O)c(O)c3)O[C@H](CO[C@@H]3O[C@H](CO)[C@@H](O)[C@H](O)[C@H]3O)[C@H]2OC(=O)/C=C/c2ccc(O)c(O)c2)[C@H](O)[C@H](O)[C@H]1O, the outcome was “inactive”.
For Oc1cn2c(n1)Nc1ccc(Cl)c(Cl)c1C2, the outcome was “inactive”.
With CC(=O)c1ccc2c(c1)Cc1ccccc1-2 the outcome was “inactive”.
For CCCCNc1ccc(C(=O)OCCN(C)C)cc1, the outcome was “inactive”.

— PubChem BioAssay (Tox21)
